Among all 87,000 compounds or so, about 540 (0.62%) were called active. The rule behind the calls is not given here. The sample as a whole holds a higher share of actives than the screen did. Measured potencies and affinities stand elsewhere.
Assay: inhibitors of MT1-MMP promoter transcription, cell-based, luciferase reporter, luminescence (AID 618);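 note: actives suppress MT1-MMP promoter-driven transcription so potencies describe inhibitors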
Settings: MT1-MMP promoter luciferase reporter cells

SMILES	outcome
CNc1cc(C)nc(-n2nc(C)cc2C)n1	inactive
CCOC(=O)c1cc(C(=O)OCC)cc(-n2cc(O)c(C(=O)OCC)n2)c1	inactive
Clc1ccc(-c2nnc3n2CCCCC3)cc1	inactive
Nc1cc(N)cc(-c2nc3ccccc3o2)c1	inactive
c1ccc(Sc2ncnc3c2oc2ccccc23)cc1	inactive
Cc1sc2nc(SCC(=O)N3CCCC3)[nH]c(=O)c2c1C	inactive
Cc1ccc(S(=O)(=O)N2CCN(C(=O)N3CCOCC3)C2c2ccc(N(C)C)cc2)cc1 (configuration not stated)	inactive
O=S(=O)(c1cccc(-c2nc3n(n2)Cc2ccccc2-3)c1)N1CCCC1	inactive
Cc1ccnc(SCC(=O)N2CCN(c3ccccc3)CC2)n1	inactive
CCN(Cc1ccccc1)S(=O)(=O)c1nc2nc(C)c(C)c(C)n2n1	inactive
CCOc1ccccc1OCCCC(=O)Nc1ccc(OC)nc1	inactive
CCOC(=O)c1[nH]c(C)c(C(=O)Nc2ccccc2C)c1C	active
O=C1C/C(=C/NCc2ccccc2)C(=O)N1	inactive
COc1ccc(Br)c(C(=O)Nn2c(C)nc3ccccc3c2=O)c1	inactive
Cc1cc(NCCCn2ccnc2)n2ncc(-c3ccccc3)c2n1	active
CCOCCCn1c(SCC(=O)NC(C)(C)C)nc2ccccc2c1=O	inactive
O=C(NC1CCCCC1)NC1(C(=O)N2CCN3CCCC3C2)CCCCC1 (configuration not stated)	inactive
CCCOC(=O)c1ccc(Oc2c(-c3ccc(OC)cc3O)n[nH]c2C)cc1	inactive
COC(=O)c1nn(-c2ccc3c(c2)OCO3)cc1O	inactive
CC(=O)c1cccc(NC(=O)N2CCCC2C(=O)NCc2ccc(F)cc2)c1 (configuration not stated)	inactive
Cc1ccccc1OCC(=O)Nn1c(COc2ccccc2)nc2ccccc2c1=O	inactive
O=C(CCc1ccccc1)c1ccc2c(c1)OCCCO2	inactive
CCCOc1ccccc1C1CC(=O)NC2=C1C(=O)CCC2 (configuration not stated)	inactive
FC(F)(F)c1cc(-c2ccco2)nc(-n2cnc3ccccc32)n1	inactive
CCNC1=C(Cl)C(=O)c2ccccc2C1=O	inactive
CN(C)C(=O)N1CCC(C(=O)NCc2ccc(F)cc2Cl)CC1	inactive

SMILES	outcome
COc1cc(C)c(C(C)C)cc1S(=O)(=O)n1cnc(C)c1	active
COc1cccc(-c2nc3ccc(O)cc3c(=O)o2)c1	inactive
Oc1c(C(c2ccco2)N2CCOCC2)sc2ncnn12 (configuration not stated)	inactive
Cc1nn2c(C(F)(F)F)cc(-c3ccc(Cl)cc3)nc2c1C(=O)N1CCOCC1	inactive
O=c1c(Cl)c(NCCCO)cnn1-c1nc2ccccc2[nH]1	inactive
Clc1cccc(-c2nc(-c3ccccn3)no2)c1	active
COc1ccc(NS(=O)(=O)c2ccc(N)c(C(=O)O)c2)cc1	inactive
Cc1ccc(CC2CC(=O)N(c3cc(C)on3)C2=O)cc1 (configuration not stated)	inactive
COCCOC(=O)C1=C(C)NC2=C(C(=O)CCC2)C1c1cc2c(cc1Br)OCO2 (configuration not stated)	inactive
COc1ccc(C2C(C#N)=C(C)NC3=C2C(=O)c2ccccc23)cc1 (configuration not stated)	inactive
CN1CCN(C2=C(Cl)C(=O)C(c3cnc(N4CCCCC4)s3)=C(Cl)C2=O)CC1	inactive
CCn1c(SCC(=O)c2cc(C)n(CC3CCCO3)c2C)nc2ccccc21 (configuration not stated)	inactive
S=c1sc2c(N3CCOCC3)ncnc2n1-c1ccccc1	inactive
COC(=O)c1ccc(Oc2nc(C)cc(Oc3ccccc3)n2)cc1	inactive
Cc1ccc(C(=O)n2cnnc2N)cc1	inactive
O=C(CCl)Nc1cc(-c2ccccc2)nn1-c1ccccc1	active
CCOC(=O)c1ccc(N=CC2=C(O)CC(c3ccco3)CC2=O)cc1 (configuration not stated)	inactive
CCOC(=O)CSC1=C(C#N)C(c2ccccc2OC)CC(=O)N1 (configuration not stated)	inactive
CCCCCCn1c(N2CCN(c3ccccc3)CC2)nc2c1c(=O)n(C)c(=O)n2C	inactive
O=C1/C(=C\Nc2ccc(OC(F)(F)F)cc2)CCN1c1ncccn1	inactive
COc1ccc(S(=O)(=O)Cc2ccc(C(=O)N3CCN(c4cccc(C)c4)C(C)C3)o2)cc1 (configuration not stated)	active
C=CCn1c(/N=C/c2ccc(N(C)C)cc2)nc2ccccc21	inactive
Cc1ccc(-c2noc(-c3ccccc3Br)n2)cc1	inactive
CCOC(=O)CNC(=O)CSc1ncnc2c1cnn2-c1ccc(Cl)cc1	inactive
COCCn1c(=S)[nH]c2cc(C(=O)NCC3CCCO3)ccc2c1=O (configuration not stated)	inactive
CCOc1ccc(C2C(C(=O)c3cccs3)=C(O)C(=O)N2CCCn2ccnc2)cc1 (configuration not stated)	inactive

SMILES	outcome
O=C(COc1ccc(CO)cc1)Nc1ccc(F)cc1	inactive
O=C(Nc1nnc(-c2ccc(Cl)s2)o1)C1CCCCC1	inactive
CSc1nc2nc(C(F)(F)F)cc(-c3ccccc3)n2n1	inactive
O=C(c1cc(-c2cccc(O)c2)on1)N1CCOCC1	inactive
O=C(CCCSc1nnc(-c2cccs2)n1CC1CCCO1)c1ccccc1 (configuration not stated)	inactive
C/C(N)=C(/C#N)C(=O)COC(=O)COc1ccc(Cl)cc1	inactive
CCC(=O)Nc1ccc2c(c1)C(=O)N(C1CCCCC1)C2=O	inactive
CC1Cc2ccccc2N1c1nc(C2CC2)nc2c1nnn2Cc1ccccc1 (configuration not stated)	inactive
COc1ccc(OC)c(S(=O)(=O)Nc2ccc(CC(=O)O)cc2)c1	inactive
CN(C)C(=O)CSc1nnc2sc3ccccc3n12	inactive
CCOC(=O)c1ccccc1NC(=O)CN(c1ccccc1C)S(C)(=O)=O	inactive
CS(=O)(=O)c1ccc2nc(NC(=O)c3cccs3)sc2c1	active
COCCn1c(SCc2cnc(-c3ccccc3)s2)nnc1-c1ccncc1	inactive
CCCNC(=O)c1oc2ccc3c(c2c1C)C(=O)CC(C)(C)O3	inactive
COc1ccc(S(=O)(=O)n2c(CCN3CCOCC3)nc3ccccc32)cc1	inactive
CC(C)CC(=O)Nc1ccc(-c2cn3ccsc3n2)cc1	inactive
C/C(=N\NC(=O)C1COc2ccccc2O1)c1cccs1 (configuration not stated)	inactive
CCN(CC)S(=O)(=O)c1ccc2nc(NC(=O)c3cccs3)sc2c1	inactive
C=CCn1c(SCc2c(C)noc2C)nc2ccccc2c1=O	active
CN(C)CC(C(=O)c1ccccc1)c1ccccc1 (configuration not stated)	active
COc1cccc(NC(=O)C2C3C=CC4(O3)C2C(=O)N(C2CC2)C4C(=O)NC2CCCCC2C)c1 (configuration not stated)	inactive
Cc1csc(NC(=O)c2cc3c(s2)CCCCC3)n1	inactive
Cc1ccc(S(=O)(=O)n2nc(-c3ccc(Cl)cc3)nc2NCc2ccco2)cc1	inactive
CCCCOC(=O)c1ccc(NC(=O)CSc2nncn2C)cc1	active
COc1ccc(-n2nnnc2S(=O)(=O)CC(=O)N2CCCCC2)cc1	active
CCOc1ccccc1C1CC(=O)Nc2cc3c(cc21)OCO3 (configuration not stated)	active

SMILES	outcome
CCC(=O)NCC(c1cccs1)N1CCOCC1 (configuration not stated)	inactive
C=CCNc1nc(-c2ccccc2)nc(-n2ccnc2)n1	inactive
CCC(=O)c1ccccc1OCCCn1cncn1	inactive
Cc1csc2nc(CSc3nc4ccccc4o3)cn12	inactive
Cc1oc(C)c(C(=O)Nc2ccc(CC(=O)O)cc2)c1C(=O)Nc1ccc(CC(=O)O)cc1	inactive
COc1ccc(OC)c(S(=O)(=O)n2nc(-c3ccccc3)cc2N)c1	inactive
O=C(CCS(=O)(=O)c1cccs1)N1CCCC1	inactive
O=C(CSc1nnc(COc2ccc(Cl)cc2)o1)N1c2ccccc2CCc2ccccc21	active
CCn1c(CCNC(=O)c2cccs2)nnc1SCC(=O)NC1CCCCC1	inactive
COC(=O)c1ccc(Nc2nc(C)cc(C)n2)cc1	inactive
CC1CCc2nc(NC(=O)Cc3cccs3)sc2C1 (configuration not stated)	inactive
c1ccc(-n2ncc3c(N4CCN(c5ccccn5)CC4)nc(N4CCCCC4)nc32)cc1	inactive
CCCCNC(=O)n1c(SC)nc2ccccc21	inactive
O=C(NCc1ccc2c(c1)OCO2)C1(S(=O)(=O)c2ccccc2)CC1	inactive
Cc1c(C(=O)OCC(C)C)[nH]c2c1C(=O)CC(c1ccco1)C2 (configuration not stated)	active
Nc1nonc1/C(=N/O)N1CCN(CCO)CC1	inactive
Cc1ccc(NC(=O)c2c(C)nc(Nc3nc4ccccc4o3)nc2C)cc1	inactive
O=C(C1CCCN(Cc2ccccc2)C1)N1CCCCC1 (configuration not stated)	inactive
CC(C)CC(=O)Nc1cc2nn(-c3ccccc3)nc2cc1Cl	inactive
N#CC1=C(N)C(C#N)(C#N)[C@H](c2ccoc2)[C@H]2CN(Cc3ccccc3)CC=C12	active
COCCOC(=O)c1[nH]c2c(c1C)C(=O)CC(c1ccc(F)cc1)C2 (configuration not stated)	inactive
Cc1ccc(NC(=O)c2cccs2)cc1	inactive
COc1ccc(-c2nnn(CCC(=O)O)n2)cc1	inactive
O=C(N1CCOCC1)N1CCN(c2ccccn2)CC1	inactive
